From PubChem BioAssay AID449762 (Southern Research Specialized Biocontainment Screening …, 2010)
About 1,900 (0.58%) of roughly 330,000 compounds were called active. Roughly 4% stayed inconclusive and do not appear here. Not all results are given here. Potency and affinity values are given separately. Values without a mark were called inactive. Cut-off read from the data, not from the text of the source: inconclusive = inhibition above about 70% without an active follow-up result; inactive = below that.

Experiment: M. tuberculosis growth inhibition, HTS (AID 449762);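 note: bacterial growth assessed after seven days of incubation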
Settings: M. tuberculosis H37Rv growth inhibition, 7H9 media; at 25 µM; hits give high values
In the case of `CCN1CCN(C(c2ccccc2)c2nnnn2Cc2ccc3c(c2)OCO3)CC1` (stereo unspecified), the inhibition is reported as -1.8%. With `COCCn1nnnc1C(c1ccccc1)N1CCN(Cc2ccc3c(c2)OCO3)CC1` (stereo unspecified) the inhibition was 5.3%. Molecule `Cc1cc(C(=O)CSc2nnc(-c3ccco3)o2)c(C)n1C` has an inhibition of 0.77%. `COc1ccc(N2CCN(C(=O)CSc3nc(C)cs3)CC2)cc1` showed an inhibition of 13.4%. Molecule `COCC(C)n1c(SCC(=O)Nc2oc(C)c3c(C)n[nH]c(=O)c23)nc2ccccc2c1=O` (stereo unspecified) has an inhibition of 1.83%. In the case of `COc1cccc2cc(C(=O)N(C)C3CCN(C)CC3)c(=O)oc12`, the inhibition is reported as 2.2%. Work on `CCOc1ccc(NC(=O)Nc2cccn(Cc3ccccc3)c2=O)cc1` yielded an inhibition of 11.4%. Work on `CSc1ccc(NC(=O)Nc2cccn(Cc3ccccc3F)c2=O)cc1` yielded an inhibition of 0.76%. In the case of `Cc1nnc(SCCC(=O)Nc2ccc(F)cc2)s1`, the inhibition is reported as 58.3%. For `Cc1ccc(NC(=O)c2ccccc2NC(=O)c2cccnc2)cc1`, the inhibition was 11.1%. `O=C(NNC(=S)Nc1ccccc1Cl)c1ccccc1` gave an inhibition of -3.72%. In the case of `CCn1cc(C(=O)NCC(C)C)c(=O)c2cc(F)c(N3CCN(C(=O)c4ccco4)CC3)cc21`, the inhibition is reported as 0.58%. In the case of `CCn1cc(C(=O)NC(C)C)c(=O)c2cc(F)c(N3CCN(C(=O)c4ccco4)CC3)cc21`, the inhibition is reported as 19.2%. `Cc1cc(C)nc(-n2nc(C)cc2NC(=O)c2ccc(S(=O)(=O)N3CCOCC3)cc2)n1` showed an inhibition of 9.62%. For `Cc1nn(C)c(C)c1/C=C(/C(=O)C(C)(C)C)n1cncn1`, the inhibition was -1.56%. Molecule `CC(=O)N/C(=C\c1cccc([N+](=O)[O-])c1)C(=O)NC(C)C` has an inhibition of -0.52%. With `Cc1c(Oc2ccc(C(F)(F)F)cc2[N+](=O)[O-])ccc2c3c(c(=O)oc12)CCC3` the inhibition was -1.9%. Molecule `CCOc1ccc(N2C(=O)CC(NCC#N)C2=O)cc1` (stereo unspecified) has an inhibition of 0.53%. Work on `O=C1Nc2cc(C(=O)NCCCN3CCOCC3)ccc2S/C1=C/c1ccccc1F` yielded an inhibition of 16.4%. With `COc1ccc(/C=C2/Sc3ccc(C(=O)NCCCN4CCOCC4)cc3NC2=O)cc1OC` the inhibition was -4.7%. With `Cc1c(Cl)ccc2c(C(=O)O)cc(-c3ccccc3)nc12` the inhibition was 0.17%. With `COc1ccc(OC)c(-c2cc(C(=O)NC3CCCC3)c3ccccc3n2)c1` the inhibition was -8.38%. Work on `CC1CCc2cc(F)ccc2N1C(=O)c1cccs1` (stereo unspecified) yielded an inhibition of 1.29%. In the case of `CC(C)(C)c1cc(N2CCOCC2)n2ncc(-c3ccccc3)c2n1`, the inhibition is reported as 3.06%. With `Cc1nccn1-c1cc(C(C)(C)C)nc2c(-c3ccccc3)cnn12` the inhibition was -1.52%. With `CCCCNC(=O)C1=C(N)C(C(=O)Nc2ccc(C)c(S(=O)(=O)N3CCCCC3)c2)SC1=Nc1ccc(C)cc1C` (stereo unspecified) the inhibition was -11.1%. For `O=C(CCc1nc(-c2ccccc2Cl)no1)NC1CCCC1`, the inhibition was -5.48%. With `COc1ccc(-c2cc(-c3ccccc3)c(C#N)c(S(C)(=O)=O)n2)cc1` the inhibition was 8.53%. `CS(=O)c1nc(-c2ccc(Br)cc2)cc(-c2ccccc2)c1C#N` (stereo unspecified) gave an inhibition of 65%. With `CC1(C)Cc2nc3nc(SCC(=O)NCCc4ccccc4)n(-c4ccccc4)c(=O)c3cc2CO1` the inhibition was -2.48%. For `S=C(Nc1cccc(Cl)c1)N1CCOCC1`, the inhibition was -10.2%. For `Cc1ccc2[nH]c(=O)c(CN(CCCN3CCOCC3)C(=O)Nc3cccc(Cl)c3)cc2c1`, the inhibition was 10.9%. In the case of `CCc1ccc2[nH]c(=O)c(CN(CCCN3CCOCC3)C(=O)Nc3ccccc3)cc2c1`, the inhibition is reported as 4.92%. `C=CC[C@@H](CC(=O)N[C@H](CO)Cc1ccccc1)C(=O)N[C@@H](C)COC(=O)[C@@H](CC=C)Cc1ccc(F)cc1` gave an inhibition of 3.8%. For `COc1ccccc1N1CCN(CCCCOc2ccc(F)cc2)CC1`, the inhibition was -1.86%. In the case of `Clc1cccc(OCCCCN2CCCCC2)c1`, the inhibition is reported as 0.99%. Molecule `NC(=O)c1ccc(-c2ncc(-c3ccccc3)o2)cc1` has an inhibition of 51.1%. Molecule `COC(=O)c1ccc(-c2n[nH]c(=O)c3ccccc23)cc1` has an inhibition of -2.05%. Work on `CCN1C(=O)[C@H]2[C@@H](c3ccc(-c4ccc(C(C)=O)cc4)cc3)N3CCCC[C@@]3(C(=O)OC)[C@H]2C1=O` yielded an inhibition of -6.49%. `CCCCN1C(=N)N([C@@H](CCC)CN2CCC[C@H]2CN2C(N)=NC[C@H]2C(C)C)C[C@H]1[C@H](C)CC` showed an inhibition of 1.37%. `O=C(Cc1ccccc1)c1nc2ccccc2s1` showed an inhibition of -3.11%. With `Cc1cc(C)cc(OCC(=O)OCC(=O)c2cc(C)n(C3CC3)c2C)c1` the inhibition was 54.3%. For `Cc1cc(C(=O)COC(=O)COc2ccc(C#N)cc2)c(C)n1C1CC1`, the inhibition was 3.67%. `CC(=O)NC(Cc1c[nH]c2ccccc12)C(=O)Nc1ccc2c(c1)OCO2` (stereo unspecified) showed an inhibition of -2.05%. `C/C(=N/OC(=O)c1c(-c2ccccc2Cl)noc1C)c1cnccn1` showed an inhibition of 3.98%. For `COc1ccc(CN2CCNC(=O)C2CC(=O)N(C)Cc2cc(C)no2)cc1OC` (stereo unspecified), the inhibition was -7.74%. In the case of `CCOC(=O)Cc1cc(=O)[nH]c(Nc2nc3ccccc3o2)n1`, the inhibition is reported as -2.99%. With `COC(=O)Cc1cc(=O)[nH]c(Nc2nc3ccccc3o2)n1` the inhibition was 29.9%. With `C/C(Sc1nnc(Cc2ccccc2)o1)=C(/O)c1ccccc1` the inhibition was -0.32%. `S=C1NCCOCCOCCOCCOCCNC(=S)NCCOCCOCCOCCOCCN1` gave an inhibition of -3.9%. For `N#C/C(=C(/O)COc1ccccc1)c1nc2ccccc2s1`, the inhibition was 56.1%. `Cc1ccc(SC/C(O)=C(\C#N)c2nc3ccccc3s2)cc1` gave an inhibition of 1.37%. Work on `O=C(O)CCc1nc(-c2ccccc2)c(-c2ccccc2)o1` yielded an inhibition of 6.1%. For `O=C(CCc1nc(-c2ccccc2)c(-c2ccccc2)o1)OCc1ccc(Br)cc1`, the inhibition was 70.2%. In the case of `O=C(Nc1nc2ccc(S(=O)(=O)N3CCCC3)cc2s1)c1ccco1`, the inhibition is reported as -2.95%. With `COc1ccccc1-n1c(/C=C/c2ccccn2)nc2ccccc2c1=O` the inhibition was -5.93%. With `CC(C)N(C(=S)Nc1cc(S(=O)(=O)N2CCOCC2)ccc1Cl)c1ccccc1` the inhibition was -5.84%. With `NNC(=O)c1cc(-c2cccs2)nc2ccccc12` the inhibition was 9.4%. Work on `Cc1cc(NC(=O)c2cc(-c3cccs3)nc3ccccc23)no1` yielded an inhibition of -0.3%. With `CC(C)N(C1=N/C(=C\c2ccco2)C(=O)N1c1ccccc1)C(C)C` the inhibition was -0.07%. Work on `Cc1noc(C(F)(F)F)c1C(=O)NNC(=O)c1cccc(C(F)(F)F)c1` yielded an inhibition of 3.93%. Work on `CCOC(=O)C1C(=O)NC(SCC(=O)Nc2nccs2)=C(C#N)C1c1ccccc1OCC` (stereo unspecified) yielded an inhibition of 55.1%. In the case of `CC1CCCCN1CCNC(=O)C1CCCN(S(=O)(=O)c2cccc3nsnc23)C1` (stereo unspecified), the inhibition is reported as 3.33%. Work on `CN(C)c1nc(NCc2ccccc2)nc(N/N=C/c2ccc(Cl)cc2Cl)n1` yielded an inhibition of 9.37%. With `CN(C)c1nc(NCc2ccccc2)nc(N/N=C/c2ccc(Br)cc2)n1` the inhibition was 3.27%. Molecule `COc1ccc(N2CC(C(=O)O)CC2=O)cc1` (stereo unspecified) has an inhibition of -12.1%. In the case of `COc1ccc(CN=C(C)c2c(C(F)(F)F)[nH]n(-c3nc4ccccc4s3)c2=O)cc1`, the inhibition is reported as -13.3%. Work on `CCC(=NCc1ccccc1)c1c(C(F)(F)F)[nH]n(-c2nc3ccccc3s2)c1=O` yielded an inhibition of -0.69%. `COc1ccccc1NC(=O)CSc1nn2c(=O)c(C)nnc2s1` gave an inhibition of -20.7%. In the case of `Cc1cc(C)nc(SCCCNCc2c(F)cccc2Cl)n1`, the inhibition is reported as 0.32%. In the case of `Cc1ccc(-n2c(C)nc3ccsc3c2=O)cc1`, the inhibition is reported as 9.48%. `Cc1ccc(-n2c(Cl)c(Cl)[nH]c(=O)c2=O)cc1` gave an inhibition of -6.67%. `Cc1noc(C)c1COc1ccccc1C(=O)N1CCN(S(=O)(=O)c2ccccc2C(F)(F)F)CC1` showed an inhibition of -1.24%. `COC(=O)c1cccc(NC(=O)Cc2ccccc2[N+](=O)[O-])c1C` gave an inhibition of 2.19%. `OC(Cn1cncn1)c1ccc(Cl)cc1` (stereo unspecified) showed an inhibition of -4.52%. Work on `Cc1ccc(CNC(=O)NC23CC4CC(CC(C4)C2)C3)cc1` yielded an inhibition of 7.32%. With `O=C(NCc1ccccc1)NC12CC3CC(CC(C3)C1)C2` the inhibition was -2.17%. `Cc1noc(C)c1COc1ccc(C(=O)OCC(N)=O)cc1` showed an inhibition of 12.9%. In the case of `Cc1noc(C)c1COc1ccc(C(=O)OCC(=O)NC2CCCCC2C)cc1` (stereo unspecified), the inhibition is reported as 48.8%. `Cc1ccc(N2CC(C(=O)NC3=NCCS3)CC2=O)cc1` (stereo unspecified) showed an inhibition of 4.82%. For `CCc1ccc2oc(-c3ccc(OC)cc3)cc(=Nc3cccc(C(=O)O)c3)c2c1`, the inhibition was 39.4%. In the case of `COc1ccc(-c2cc(=Nc3c(C)n(C)n(-c4ccccc4)c3=O)c3ccccc3o2)cc1`, the inhibition is reported as 35.5%. `CNC(=O)c1cnn(-c2nc(-c3ccc(OC)cc3)cs2)c1C(F)(F)F` showed an inhibition of 9.09%. `CCN1CCc2c(OCC(=O)Nc3ccccc3)cccc2C1=O` showed an inhibition of -8.51%. Work on `COc1cccc(-c2cc(C(F)(F)F)nc(N3CCC(C)CC3)n2)c1` yielded an inhibition of 2.81%. With `O=C(COC(=O)C1=COCCO1)NCc1ccc(F)cc1` the inhibition was 5.31%. In the case of `O=C(COC(=O)C1=COCCO1)Nc1ccccc1`, the inhibition is reported as 65.9%. In the case of `CC(=O)c1cccc(NC(=O)COC(=O)C2=COCCO2)c1`, the inhibition is reported as -0.86%. For `COc1ccc(CNC(=O)COC(=O)C2=COCCO2)cc1`, the inhibition was 12.1%. With `CCCCN1C(=N)N([C@@H](C)CN2CCC[C@H]2CN2C(N)=NC[C@@H]2Cc2ccccc2)C[C@H]1Cc1ccccc1` the inhibition was 67.2%. With `CCCCN1C(=N)N([C@@H](CCC)CN2CCC[C@H]2CN2C(N)=NC[C@@H]2Cc2ccccc2)C[C@H]1[C@H](C)CC` the inhibition was 4.76%.
